The values that follow come from PubChem BioAssay AID651616 (The Scripps Research Institute Molecular Screening Center, 2012).

Hit rate of the full screen: of about 5,600 compounds, about 4,400 (79%) were called active. So high a share suggests a set chosen from earlier hits. Only a sample is shown. A number with no mark means an inactive call. Cut-off read from the data, not from the text of the source: active = inhibition above about 27%; inactive = the rest.

The target of the experiment is Fructose-bisphosphate aldolase (Mycobacterium tuberculosis (strain ATCC 25618 / H37Rv)) (UniProt P9WQA3). The experiment in a line: M. tuberculosis aldolase blockers, biochemical, fluorescence, strain H37Rv, confirmation (AID 651616).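 Note: 0% = vehicle wells and 100% = reference inhibitor wells.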 The following applies: purified M. tuberculosis FBA, fluorescence read-out, at 1 µM, active compounds read high.
Chain of Fructose-bisphosphate aldolase (Mycobacterium tuberculosis (strain ATCC 25618 / H37Rv)) (P9WQA3 whole entry, looked up): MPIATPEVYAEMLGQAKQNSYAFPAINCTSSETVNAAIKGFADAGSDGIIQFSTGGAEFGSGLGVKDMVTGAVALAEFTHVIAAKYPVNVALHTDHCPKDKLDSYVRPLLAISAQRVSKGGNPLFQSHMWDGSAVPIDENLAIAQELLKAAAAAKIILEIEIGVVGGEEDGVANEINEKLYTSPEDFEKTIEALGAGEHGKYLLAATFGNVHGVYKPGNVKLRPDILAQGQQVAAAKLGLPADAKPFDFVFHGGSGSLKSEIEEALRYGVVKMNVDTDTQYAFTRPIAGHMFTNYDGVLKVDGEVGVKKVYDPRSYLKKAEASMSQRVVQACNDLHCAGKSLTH
As to `COC(=O)c1cc(-c2cccs2)nc2ccccc12`, the inhibition was 136% (active).

As for `CCCc1nc2oc3c(=O)[nH]cnc3c2c2c1COC(C)(C)C2`, the inhibition was 108% (active).

`Cc1ccc(S(=O)(=O)N2C[C@@H](C)[C@]3(C2)[C@H](O)[C@H](OC(=O)NCc2ccccc2)C[C@H]2C(=O)N(c4ccccc4)C(=O)[C@H]23)cc1`: the inhibition is 9.3%.

`COCCCNC(=O)/C(C#N)=C/c1c(N2CCCCCC2)nc2ccccn2c1=O`: the inhibition is 60.9% (active).

For `CS(=O)(=O)Nc1ccc(C2=NN(S(C)(=O)=O)C(c3cccs3)C2)cc1` (configuration not stated), the inhibition is 2.17%.

With `CC(C)Cn1c(N)c(C(=O)NCc2cccs2)c2nc3ccccc3nc21`, the inhibition was 41.1% (active).

Take `CCN(CC)c1ccc2cc(C(=O)O)c(=O)oc2c1`: the inhibition is 22.1%.

For `O=C(Nc1ncc2c(n1)-c1ccccc1OC2)c1ccc(Cl)cc1`, the inhibition was 93.8% (active).

Turning to `CN1C(=O)c2ccc(NC(=O)c3c(F)c(F)c(F)c(F)c3F)cc2C1=O`, the inhibition was 822% [above what the read-out allows, likely interference] (active).

Take `NC(=O)C1CCN(C(=O)COc2ccc3c4c(c(=O)oc3c2)CCC4)CC1`: the inhibition is -0.32%.

Consider `CN(C)Cc1c(O)ccc2c(=O)c(-c3ccccc3Cl)coc12`, for which the inhibition was 9.64%.

Turning to `CC(C)OCCCNc1ncnc2c1[nH]c1ccc(F)cc12`, the inhibition is 132% (active).

Consider `CCC(=O)Nc1c(S(=O)(=O)c2ccccc2)c2nc3ccccc3nc2n1Cc1ccccc1`, for which the inhibition is 173% (active).

In the case of `CCOc1ccc2nc(Nc3nc4ccc(NC(C)=O)cc4s3)sc2c1`, the inhibition is 19%.

Take `Cc1ccsc1C(=O)N[C@@H](C)c1nnc2ccccn12`: the inhibition is 125% (active).

On to `O=C(O)/C=C/c1cn(-c2ccccc2)nc1-c1cccs1`, for which the inhibition is 92.4% (active).

As to `CNc1nc(-c2ccccc2)cc(-c2ccccc2)n1`, the inhibition is 76.6% (active).

`CCCCNc1c(-c2cccc(Sc3ccc(OC)cc3)c2)nc2ccccn12`: the inhibition is 35.1% (active).

In the case of `CCOc1ccc2nc(NCCNS(=O)(=O)c3ccccc3)c(C#N)cc2c1`, the inhibition is 19.6%.

On to `CCCC/C=C/c1cccc2nncn12`, for which the inhibition was 68.8% (active).

Consider `CN(CCc1ccccn1)S(=O)(=O)c1ccc2c3c(cccc13)C(=O)N2`, for which the inhibition was 130% (active).

For the compound `CN(C(=O)c1ccccn1)c1nnc(-c2ccccn2)s1`, the inhibition is 618% [above what the read-out allows, likely interference] (active).

As to `CCOc1ccccc1C1CC(c2ccccc2)Nc2nc(N)nn21` (configuration not stated), the inhibition was 185% (active).

Turning to `CC(C)n1ncc2c(C(=O)NCc3ccccc3CN(C)C)cc(C3CC3)nc21`, the inhibition was 144% (active).

For `COc1ccc(-n2cc(CNC3CCOCC3)c(-c3cccc(F)c3)n2)cc1`, the inhibition is 18.8%.

For the compound `CCOC(=O)c1cc2cc(C)ccc2[nH]1`, the inhibition was 50.4% (active).

`N#Cc1c(N2CCCCC2)nc(N)c2c(N)nc(SCC(=O)O)cc12`: the inhibition is 11.2%.

What is called inhibition is the drop in the measured response relative to a control, in per cent.
